Screening results (PubChem BioAssay)
Only some compounds are listed: those with a hit (about 12% of all), similar ones and a draw of the others.
Lmaj promast = Leishmania major promastigote growth inhibition, primary screen; Leishmania major promastigotes, resazurin fluorescence viability; inhibition, % at 10 µM; 200,000 compounds, 9% hits; in the data active = inhibition above about 50%;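 also: promastigotes grown with compound for 44 hours at 28 °C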
Cl transport mod = KCC2 cotransporter modulators, thallium flux, primary screen, cell-based, HEK293 KCC2, FluoZin-2 fluorescence, MLSMR. Solute carrier family 12 member 5 (Homo sapiens), Q9H2X9. KCC2 cells, thallium flux FluoZin-2 fluorescence. B-score of Tl+ flux slope (higher = more flux/activation; lower = inhibition) at 10 µM. 190,000 compounds, 2.2% hits. AID 1456, 2008;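 active = thallium flux slope and its plate-corrected score both differing from the plate sample mean at a set confidence after two filtering rounds, in either direction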;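 also: slope of fluorescence scaled to starting intensity during 10 to 20 s after thallium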
Target sequence (Q9H2X9 whole entry, looked up): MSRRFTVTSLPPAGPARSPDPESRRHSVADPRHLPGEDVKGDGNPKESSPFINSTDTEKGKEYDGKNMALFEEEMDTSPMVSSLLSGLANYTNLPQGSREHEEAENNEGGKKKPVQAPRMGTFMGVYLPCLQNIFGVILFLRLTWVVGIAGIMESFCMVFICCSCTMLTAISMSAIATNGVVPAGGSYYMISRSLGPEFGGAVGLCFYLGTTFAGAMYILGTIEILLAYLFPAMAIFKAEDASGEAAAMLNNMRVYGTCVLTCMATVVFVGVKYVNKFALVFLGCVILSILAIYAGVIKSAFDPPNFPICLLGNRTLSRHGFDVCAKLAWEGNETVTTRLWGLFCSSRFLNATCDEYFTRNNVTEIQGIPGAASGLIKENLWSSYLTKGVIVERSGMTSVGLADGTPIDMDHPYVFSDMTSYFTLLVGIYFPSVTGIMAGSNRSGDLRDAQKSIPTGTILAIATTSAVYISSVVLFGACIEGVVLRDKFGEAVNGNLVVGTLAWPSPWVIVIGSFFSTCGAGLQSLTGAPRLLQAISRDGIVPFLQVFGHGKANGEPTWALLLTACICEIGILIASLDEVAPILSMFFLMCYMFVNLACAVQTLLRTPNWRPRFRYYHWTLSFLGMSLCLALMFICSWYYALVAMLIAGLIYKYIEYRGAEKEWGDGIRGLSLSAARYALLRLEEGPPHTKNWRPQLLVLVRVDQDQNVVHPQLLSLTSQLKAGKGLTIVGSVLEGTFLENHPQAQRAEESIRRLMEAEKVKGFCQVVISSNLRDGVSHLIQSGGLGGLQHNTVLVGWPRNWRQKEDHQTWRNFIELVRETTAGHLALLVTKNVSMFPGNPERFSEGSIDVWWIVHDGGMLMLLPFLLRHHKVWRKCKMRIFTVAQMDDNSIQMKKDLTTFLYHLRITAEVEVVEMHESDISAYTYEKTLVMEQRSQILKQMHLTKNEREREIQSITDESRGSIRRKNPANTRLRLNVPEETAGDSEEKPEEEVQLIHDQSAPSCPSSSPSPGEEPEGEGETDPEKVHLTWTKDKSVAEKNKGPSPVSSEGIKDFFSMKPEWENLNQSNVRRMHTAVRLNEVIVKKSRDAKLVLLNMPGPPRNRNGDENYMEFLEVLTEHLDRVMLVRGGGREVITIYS
ROMK primary = ROMK potassium channel modulators, primary screen, cell-based, thallium flux, MLSMR library | 130,000 compounds, 2% hits | B-score at 10 µM | Tet-inducible ROMK, thallium flux fluorescence; actives lie on both sides | ATP-sensitive inward rectifier potassium channel 1 (Homo sapiens), P48048 | AID 1918, 2009;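 active = signal ratio slope over the read window, or its plate-corrected B-score, at least 3 SD from the plate mean, either direction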;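 also: B-score of the F/F0 ratio slope over 7 to 12 s after thallium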
Calpain2 inh = inhibitors of pig calpain II, primary screen, biochemical, fluorogenic peptide substrate, 1536-well; inhibition, % at 16 µM; 220,000 compounds, 0.37% hits; purified calpain II, 30 min;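 active = inhibition above about 50%, limit read from the data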
WT yeast gro inh = growth inhibition of WT strain, primary screen, mitochondrial fusion inhibitor project, WT and mutant strains, chemical genetic; 190,000 compounds, 2.1% hits; mitochondrial fusion phenotypic screen; inhibition, % at 10 µM; AID 1362, 2008; in the data active = inhibition above about 58%; tested in S. cerevisiae
Large screens that a line does not name were inactive.

O=C(NNC(=O)c1ccccn1)c1cccc([N+](=O)[O-])c1	Lmaj promast 58
O=C(CN1CCOCC1)Nc1nc(-c2ccc3c(c2)CCN3S(=O)(=O)c2ccccc2)cs1	Lmaj promast 68 (no result: ROMK primary)
O=C(CSc1c2c(nc3cc(Cl)ccc13)CCCC2)NCCN1CCOCC1	Lmaj promast 59
COc1ccc(NCc2nnc(SCC#N)n2-c2ccccc2OC)cc1	none
Cc1ccccc1NS(=O)(=O)c1cc(C(=O)N2CCc3ccccc3C2)ccc1C	Lmaj promast 88, WT yeast gro inh 81 (no result: Cl transport mod)
O=c1[nH]c(CSc2nnc(-c3ccncc3)n2Cc2ccco2)nc2ccccc12	none (no result: Cl transport mod, ROMK primary)
CCC(C)(C)n1nnnc1C(c1ccc2ncccc2c1)N1CCN(Cc2ccc3c(c2)OCO3)CC1 (stereo not given)	Lmaj promast 99 (no result: Cl transport mod, ROMK primary)
CCOC(=O)N/N=C(C)/C=C/c1ccco1	Lmaj promast 84
S=C(Nc1ccc(Cl)cc1)NC1CC2CCCC(C1)N2C1CCCC1 (stereo not given)	Lmaj promast 77 (no result: Cl transport mod, ROMK primary)
CCOC(=O)c1c(NC(=O)c2cccs2)sc2c1CCN(C(=O)OCC)C2	WT yeast gro inh 63 (no result: ROMK primary)
c1cncc(C(c2nnnn2C2CCCC2)N2CCCC2)c1 (stereo not given)	none
COC(=O)c1ccc2c(=O)n(CCCCCC(=O)O)c(=S)[nH]c2c1	none
C=CCn1c(SCC(=O)Nc2sccc2C(N)=O)nc2sc(CC)cc2c1=O	none (no result: Cl transport mod, ROMK primary)
O=C(O)COc1ccccc1/C=N/NC(=O)CN1CCN(Cc2ccc(Cl)cc2)CC1	none (no result: Lmaj promast, ROMK primary, WT yeast gro inh)
CCc1nnc(NS(=O)(=O)c2ccc(N=Cc3c(C)[nH]n(-c4ccc(C)c(C)c4)c3=O)cc2)s1	WT yeast gro inh 63 (no result: ROMK primary)
CCSc1ccccc1C(=O)NCc1cccnc1	none
COc1ccc(C2OC34CCCCC3C(C#N)(C#N)C2(C#N)C(=N)O4)cc1 (stereo not given)	none (no result: ROMK primary)
O=C(NC1CCCC1)C(c1ccncc1)N(CCCN1CCOCC1)C(=O)c1ccc(-c2ccccc2)[nH]1 (stereo not given)	none
Cc1ccc(NS(=O)(=O)c2cc(C(=O)O)ccc2Cl)c(C)c1	none
CC(NCCc1ccc(O)cc1)C(O)c1ccc(O)cc1 (stereo not given)	none (no result: ROMK primary)
Cc1nnc(NC(=O)c2ccc(S(=O)(=O)N(C)Cc3ccccc3)cc2)o1	Lmaj promast 77.2 (no result: Cl transport mod)
CCCCCC(=O)NC(=S)NC1C2CC3CC(C2)CC1C3 (stereo not given)	none (no result: Lmaj promast, WT yeast gro inh)
Cc1ccc2nc(-c3ccccc3)c(-c3ccccc3)nc2c1	WT yeast gro inh 65.1
Cc1ccc(NCc2nnc(SCC(=O)O)n2Cc2ccccc2)cc1Cl	none
Fc1ccc(C2=CC(c3ccc(Br)o3)n3ncnc3N2)cc1 (stereo not given)	ROMK primary -3.4
Cc1cc(CNC(=O)Cc2ccc(F)cc2)c2ccccc2n1	none
CS(=O)(=O)N1CCN(C2Cc3ccccc3C2)CC1	none
C=CCC(C(=O)OC)(C(=O)OC)c1ccc([N+](=O)[O-])cn1	WT yeast gro inh 66.4 (no result: ROMK primary)
CC1(C)CC2CC(C)(CN2C(=S)NC(=O)c2ccccc2Cl)C1 (stereo not given)	Cl transport mod 54.5 (no result: ROMK primary)
CCOC(=O)c1sc2nc(C)nc(SCC(=O)N(CC)C3CCS(=O)(=O)C3)c2c1C (stereo not given)	none
Cc1sc2nc(CSCC(=O)N(CCC#N)c3ccccc3)[nH]c(=O)c2c1C	none
CC(=O)CCc1ccc(OCCCCN2CCC(Cc3ccccc3)CC2)cc1	Lmaj promast 94
COCCn1c(C)cc(C(=O)COC(=O)c2ccc([N+](=O)[O-])o2)c1C	Lmaj promast 75
COCCn1c(N)c(N(Cc2ccccc2)C(=O)c2cc3ccccc3o2)c(=O)[nH]c1=O	none
CN(C)c1ccc(/C=N\NC(=S)SCN2C(=O)C3CCC(C)(C2=O)C3(C)C)cc1 (stereo not given)	Cl transport mod 6.39
Cc1ccc(C2(c3noc(CN4CCC(C(=O)N5CCOCC5)CC4)n3)CCCC2)cc1	none
COc1ccc(Nc2nc(N)c([N+](=O)[O-])c(NCCO)n2)cc1	none (no result: Lmaj promast, WT yeast gro inh)
CCOc1ccccc1NC(=O)Nc1ccon1	none (no result: Lmaj promast, ROMK primary, WT yeast gro inh)
CC(CO)Nc1nc(SCc2ccccc2)nc2sc3c(c12)CCC3 (stereo not given)	WT yeast gro inh 75.1 (no result: ROMK primary)
CC1=NNC(=O)/C1=C\c1cn(-c2ccccc2)nc1-c1ccc(Cl)cc1	Lmaj promast 100.6 (no result: ROMK primary)
